Structures are written as SMILES. The panel holds about 83,000 compounds, 20% with a hit somewhere; the sample as a whole holds those more often.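 Each cell line was grown in a 96-well plate and treated with one concentration of compound for 48 hours. Values below 10 were considered active.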 A number with no mark means an inactive call. Active and inactive are the calls of the source.

The experiment deals with HCT-116 colon. The experiment in a line: NCI-60 one-dose screen, 48 h (100 = growth as untreated, 0 = no growth, -100 = all killed). The following applies: 10 µM. The method, then: Growth inhibition of the HCT-116 human tumor cell line is measured as a screen for anti-cancer activity. Cells are grown in 96 well plates and exposed to the test compound for 48 hours. Compounds are tested at a single concentration, which is 10^-5 M for most compounds. The reported endpoint is percent growth (GI% or GIPRCNT), where numbers from 0 - 100% represent growth inhibition, and numbers from -100% - 0 represent cell death. For example, a value of 40 represents 60% growth inhibition. A value of 0 means no net growth occurred over the course of the experiment. A value of -40 indicates 40% of cells at the beginning of the experiment died by the end of the experiment. A value of -100 means all cells are dead at the end of the experiment.
NCI-60 Human Tumor Cell Lines Screen was performed using the standard one-dose NCI protocol, which is described in more detail at https://dtp.cancer.gov/discovery_development/nci-60/default.htm.
Compounds with GIPRCNT values below 10 were considered active. Activity score was based on GIPRCNT using the following formula: […]
Score is 0 for GIPRCNT values of 100 or above, 50 for GIPRCNT values of 0, and 100 for GIPRCNT values of -100.
`COc1cccc(C2C(C#N)=C(N)Oc3cc(N)ccc32)c1` (stereo not given): the growth is 23.2%.

Consider `CCC(C)[C@H](NC(C)=O)C(=O)N[C@@H](CCCNC(=N)N)C(=O)N[C@@H](CCCCN)C(=O)N[C@@H](CC1CCC(O)CC1)C(=O)NC(C(=O)N[C@@H](CCSC)C(=O)N[C@@H](CCCNC(=N)N)C(=O)N[C@@]1(C)CCC/C=C\CCC[C@@](C)(C(=O)NC(C(=O)N[C@@H](CCC(=O)O)C(=O)N[C@@H](CC(C)C)C(=O)N[C@H](C(=O)N[C@@H](CCC(=O)O)C(N)=O)C(C)C)[C@@H](C)O)NC(=O)[C@H](CCC(N)=O)NC(=O)[C@H](CC(C)C)NC(=O)[C@H](CC(C)C)NC1=O)[C@@H](C)O` (stereo not given in full), for which the growth is 89.1%. `Cc1ccc(C(=O)C2C(=O)C3CCC2C3)cc1` (stereo not given): the growth is 108%. With `COc1ccc(-c2nn(-c3cccc(Cl)c3)cc2C=C(C#N)C#N)cc1` the figure was -40.9% (active); with `CC(C)(C)OC(=O)N1CCc2c(sc3ncnc(N/N=C/c4ccccc4Br)c23)C1`, 41.6%. For the compound `CC(=O)OC1CC2C(C)(C)CCC[C@]2(C)C2=C1C(O)=C(C(C)C)C(=O)C2=O` (stereo not given in full), the growth is -8.31% (active). In the case of `CCc1ccc(C2=NN(c3ccc(S(C)(=O)=O)cc3)C(=O)CC2)cc1` it was 15.7%. With `COc1ccc(/C=C2\CCCC3=C2N=C2SC(C)=CN2C3c2ccc(OC)cc2)cc1` (stereo not given) the figure was 93.4%; with `COc1ccc(-c2nn(-c3cccc(Cl)c3)cc2-c2c(C#N)c(=O)n3[nH]c(-c4ccc(C)cc4)nc3c2C#N)cc1`, 9.86% (active). With `COc1cc(-c2nn(-c3cccc(NC(=O)CCN4CCN(Cc5ccccc5)CC4)c3)cc2-c2ccncc2)ccc1Cl` the figure was 1.3% (active); with `COc1cccc2ccc(CC(O)(c3ccccc3)c3ccccc3)nc12`, 77.1%. `COc1cc(C2CC(c3ccc4c(c3)OCO4)=NN2c2ccccc2)cc(OC)c1OC` (stereo not given): the growth is 93.5%. For the compound `COc1cc2c(cc1OC)C(C(CCCCCC(CCC(C)C)C1NCCc3cc(OC)c(OC)cc31)CCC(C)C)NCC2` (stereo not given), the growth is -100% (active).

As to `COc1ccc2c(c1)CC=C1[C@@H]2CC[C@]2(C)C(=O)/C(=N/O)C[C@@H]12`, the growth is 61.9%. Regarding `O=C1c2ccccc2C(=O)c2c1ccc(C(Br)Br)c2[N+](=O)[O-]`, the growth is -63.9% (active). With `CN(C)CCCOc1cccc(NC2=C(Cl)C(=O)C(Nc3cccc(OCCCN(C)C)c3)=C(Cl)C2=O)c1` the figure was -88.7% (active); with `O=C(CSc1nccc(Nc2cccc3ccccc23)n1)c1ccc(Cl)cc1`, 67.5%. As to `CCC(CC)n1c(C)cc(=O)n1C(CC)CC`, the growth was 105%. Take `COc1ccc(-c2nc(-c3nc4ccc(C)cc4[nH]3)cc3c2[nH]c2ccccc23)cc1`: the growth was 19.3%. Turning to `CC(C)(O)CCl`, the growth is 110%.

As to `O=C(O)c1ccc(-n2cc(CNc3ccc(Cl)cc3)c(-c3ccccc3)n2)cc1`, the growth is 85.9%.

Take `O=C(CCCSc1nc(-c2ccccc2)cc(-c2ccc(Cl)cc2)n1)NO`: the growth is 11.9%. `CNC(=O)c1cc(Oc2ccc3c(c2)sc2nc(-c4ccc(NC(=O)Nc5ccc(Cl)c(C(F)(F)F)c5)cc4)cn23)ccn1`: the growth was 73.2%.

Take `COc1cc2c3c(n(C4CCNCC4)c(=O)c2cc1OC)-c1cc2c(cc1C3=O)OCO2`: the growth is -60.7% (active). On to `CC(C)[N+]1(C)C2CC[C@@H]1CC(OC(=O)C(CO)c1ccccc1)C2` (stereo not given in full), for which the growth was 107%. In the case of `O=C(CSc1nnc(-c2ccc(Cl)cc2)o1)Nc1ccc(C(=O)/C=C/c2ccc(Cl)cc2)cc1` it was 103%; in that of `O=C(N/N=C/c1ccc(Cl)cc1)c1ccc(Cc2n[nH]c(=O)c3cccnc23)cc1`, 94.5%. Regarding `COC(=O)c1c[nH]c2cc(OC(C)C)c(OC(C)C)cc2c1=O`, the growth is 102%. As for `CC[C@@H]1NC(=O)[C@H]([C@H](O)[C@H](C)C/C=C/c2ccc(CN3C(=O)CCCC3=O)cc2)N(C)C(=O)[C@H](C(C)C)N(C)C(=O)[C@H](CC(C)C)N(C)C(=O)[C@H](CC(C)C)N(C)C(=O)[C@@H](C)NC(=O)[C@H](C)NC(=O)[C@H](CC(C)C)N(C)C(=O)[C@H](C(C)C)NC(=O)[C@H](CC(C)C)N(C)C(=O)CN(C)C1=O`, the growth was 16%. With `O=C(CCl)Nc1ccc(Cc2ccc(NC(=O)CCl)cc2)cc1`, the growth was -56.8% (active).

`Cc1n[nH]c(C)c1N=Nc1cccc2c1C(=O)c1ccccc1C2=O`: the growth was 77.8%. `Cc1ccccc1N1C(=O)c2cc(S(N)(=O)=O)c(Cl)cc2NC1C` (stereo not given): the growth is 102%. `Cc1cn(-c2cc(F)cc(NC(=O)c3ccc(C)c(Nc4nccc(-c5cccnc5)n4)c3)c2)cn1`: the growth is 6.97% (active). As for `CC1=CC2C(C(O)CC3(C)C2CC(C)C32OCOC23COCO3)C2(C)C/C(=C/O)C(=O)C=C12` (stereo not given), the growth was -70.2% (active). In the case of `CC(=O)/C(=C/c1ccc(Br)cc1)C(=O)c1ccccc1`, the growth was 12.2%. In the case of `COc1cc(C(=O)N2CCN(c3cc4c(cc3F)c(=O)c(C(=O)NO)cn4C3CC3)CC2)cc(OC)c1OC`, the growth is 105%. Turning to `O=C(CCC(C(=O)c1ccccc1)c1ccccc1)c1ccccc1` (stereo not given), the growth is 50.3%. In the case of `CCC(=O)OC1CCC2C3CCC(=O)OC3C(C)(CCC(=O)O)CC12C` (stereo not given), the growth is 5.1% (active).

As to `Nc1ncc(-c2cnn(C3CCNCC3)c2)cc1-c1nc2ccccc2o1`, the growth was -2.99% (active). With `Cc1nn(-c2ccc(-c3ccc(OC(F)(F)F)cc3)cc2)c2nc(Cc3ccccc3)nc(N)c12` the figure was 36.3%.

The values are drawn from PubChem BioAssay (NCI).
